From article PMC4336329 (PLoS ONE, 2015)
In all, about 310,000 compounds went through this assay and about 14,000 (4.5%) showed an effect of 50% or more. The effect is printed as a negative number. The full list was thinned out, with strong results kept by preference.

target: human ether-à-go-go-related gene (hERG) potassium channel (human, UniProt Q12809); experiment: primary screen, population patch clamp on CHO cells stably expressing hERG; higher = less effect of the substance
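Note: peak tail current of the secondary pulse compared with the same well before compound.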

human ether-à-go-go-related gene (hERG) potassium channel, sequence (Q12809 whole entry, looked up): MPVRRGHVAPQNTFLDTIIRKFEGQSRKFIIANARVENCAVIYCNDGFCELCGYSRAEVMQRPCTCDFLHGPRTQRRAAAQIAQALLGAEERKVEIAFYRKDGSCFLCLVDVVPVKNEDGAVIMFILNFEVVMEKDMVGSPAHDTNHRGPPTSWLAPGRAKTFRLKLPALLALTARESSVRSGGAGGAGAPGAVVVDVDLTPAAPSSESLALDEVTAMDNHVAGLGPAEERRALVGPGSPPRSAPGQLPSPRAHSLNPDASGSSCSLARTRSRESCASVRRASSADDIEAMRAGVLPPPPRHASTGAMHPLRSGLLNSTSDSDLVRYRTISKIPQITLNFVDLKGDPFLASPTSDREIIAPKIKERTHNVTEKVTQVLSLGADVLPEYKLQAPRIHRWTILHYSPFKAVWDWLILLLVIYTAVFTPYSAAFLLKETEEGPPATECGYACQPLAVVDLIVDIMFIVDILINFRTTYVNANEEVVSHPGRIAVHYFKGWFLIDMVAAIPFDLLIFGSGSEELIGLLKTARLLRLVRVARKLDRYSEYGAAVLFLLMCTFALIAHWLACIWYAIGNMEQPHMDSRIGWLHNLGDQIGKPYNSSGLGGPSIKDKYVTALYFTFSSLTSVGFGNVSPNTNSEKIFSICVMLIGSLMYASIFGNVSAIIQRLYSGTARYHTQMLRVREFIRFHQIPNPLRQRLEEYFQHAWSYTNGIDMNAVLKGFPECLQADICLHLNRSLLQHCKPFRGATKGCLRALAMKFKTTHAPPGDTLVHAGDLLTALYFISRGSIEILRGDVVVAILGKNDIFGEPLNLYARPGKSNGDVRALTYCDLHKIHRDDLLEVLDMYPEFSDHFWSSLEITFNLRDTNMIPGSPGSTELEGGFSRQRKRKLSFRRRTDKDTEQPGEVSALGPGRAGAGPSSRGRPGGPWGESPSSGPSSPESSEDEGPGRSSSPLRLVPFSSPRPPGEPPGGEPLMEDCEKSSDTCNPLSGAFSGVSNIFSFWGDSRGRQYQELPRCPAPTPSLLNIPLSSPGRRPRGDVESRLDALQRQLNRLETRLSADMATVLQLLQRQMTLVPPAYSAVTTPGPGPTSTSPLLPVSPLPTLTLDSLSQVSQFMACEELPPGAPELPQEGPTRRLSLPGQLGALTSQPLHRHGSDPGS

| Structure (SMILES) | hERG current change (%, negative = inhibition) at 10uM [%] |
| --- | --- |
| O=C(CCS(=O)(=O)c1cc(Br)cc2c1N(C(=O)C1CC1)CC2)NCC1CCCO1 (stereo not drawn) | 10.8 |
| c1ccc(-c2nn3nnnc3c3ccccc23)cc1 | -71.8 |
| CN1CCN(c2ccccc2NC(=O)c2c(F)cccc2F)CC1 | -19.9 |
| CC(=O)Nc1ccc(NC(=O)CSc2nnc(-c3cccs3)n2N)cc1 | 1.15 |
| Cc1ccsc1-c1nc(CN2C[C@@H](C)O[C@@H](C)C2)c(C)o1 | 17.5 |
| Cc1ccc(S(=O)(=O)N2CCC(C(=O)NCc3ccccc3Cl)CC2)cc1 | -4.47 |
| CN(CC(=O)Nc1ccc(Cl)cc1)C(=O)c1ccc(-n2cncn2)c([N+](=O)[O-])c1 | -70.3 |
| Cc1ccccc1NC(=O)NCc1ccc2c(c1)OCO2 | 11.6 |
| CCOC(=O)Cc1cc(=O)n2[nH]c(-c3ccc(Cl)cc3)cc2n1 | -20.4 |
| COc1ccccc1C1C(C#N)=C(N)Oc2c1c(-c1ccccc1)nn2-c1ccccc1 (stereo not drawn) | 0.699 |
| C=CCn1c(SCc2ccc(C(=O)Nc3ccccc3)cc2)nnc1-c1ccccc1 | -5.06 |
| COc1ccc(N2CCN(S(=O)(=O)CCNC(=O)COc3ccccc3C)CC2)cc1 | 1.17 |
| COC(=O)C1=C(c2ccc(F)cc2OCc2ccccc2)C[C@@H]2CC[C@H]1N2C | -52 |
| CC1Cc2ccccc2N1C(=O)COC(=O)CNC(=O)c1ccc(Br)o1 (stereo not drawn) | -60.2 |
| CC(C)c1ccc(N(C(=O)c2ccc3c(c2)OCO3)C2C=CS(=O)(=O)C2)cc1 (stereo not drawn) | -66.2 |
| CN1CCN(c2oc(-c3ccccc3)nc2S(=O)(=O)c2ccc(Br)cc2)CC1 | -68.6 |
| Cc1cc(OCC(=O)N[C@H](C(=O)O)c2ccccc2)c2c3c(c(=O)oc2c1)CCC3 | 12.1 |
| O=C(Cn1nc(CNc2ccc(Cl)cc2)[n+]2c1CCCCC2)c1ccc(Br)cc1.[Br-] | -61.6 |
| COC(=O)c1c(NC(=O)C2CCC2)sc(C(=O)N(C)C)c1C | 4 |
| COC(=O)c1c(NC(=O)Cc2ccccc2)sc2c1CC(C)(C)NC2(C)C | -11.1 |
| COc1cc2c3nnc(-c4ccccc4)c-3cn(Cc3ccc(F)cc3)c2cc1OC | -76.8 |

| Structure (SMILES) | hERG current change (%, negative = inhibition) at 10uM [%] |
| --- | --- |
| CCn1c(NCc2ccco2)nc2ccccc21 | 2.38 |
| CCn1c(SCc2nc(-c3ccccc3)no2)nnc1-c1cccs1 | -61.2 |
| Cc1c(C(=O)N2CCCCC2)c(S(=O)(=O)N(C)Cc2ccccc2)c(C)n1C | 2.66 |
| CCc1nnc(NC(=O)C2CCN(c3cnccn3)CC2)s1 | 4.24 |
| CC[n+]1c(C)sc2cc(C)ccc21.[I-] | 15 |
| O=C(CN1CCN(Cc2ccc(Cl)cc2)CC1)N/N=C/c1cccc(F)c1 | -69.2 |
| CCCCCCCN=CC1=C(O)CC(c2ccccc2)CC1=O (stereo not drawn) | -6.52 |
| COc1cc(-c2nnc3sc(C4CCCCC4)nn23)cc(OC)c1OC | -43.7 |
| Cn1c(SCc2nc(-c3ccc(Cl)cc3)no2)nnc1-c1ccccc1 | -22.5 |
| CCn1c(SCC(=O)Nc2ccccc2)nnc1-c1cccs1 | -70.8 |
| CN(C)c1ccc(NS(=O)(=O)c2ccc(-c3csnn3)cc2)cc1 | 13.1 |
| CCOC(=O)C1=c2/c(=C/c3ccncc3)c(N)c(C(=O)OC)n2C(=O)C(c2ccncc2)S1 (stereo not drawn) | 1.36 |
| Cc1oc(-c2ccccc2F)nc1CS(=O)CC(=O)NCc1ccccn1 (stereo not drawn) | -0.614 |
| Cc1ccc(CN2CCSc3ccc(C(=O)N4CCC5(CC4)OCCO5)cc32)cc1 | -49.1 |
| N#CC(C#N)=Cc1c[nH]c(=O)c(C#N)c1Nc1ccccc1 | 16.1 |
| CC(=O)Nc1cccc(NC(=O)CSc2nnc(Cc3cccn3C)n2-c2ccc(C)cc2)c1 | -11.9 |
| Cc1c(C(=O)N2CCN(C(=O)c3ccco3)CC2)oc2c(Cl)cccc12 | -34.3 |
| Cc1ccc(SCCN2CCN(Cc3ccccc3)CC2)cc1.O=C(O)C(=O)O | -37 |
| O=C(c1[nH]nc2c1CCc1ccccc1-2)N1CCN(Cc2ccc3c(c2)OCO3)CC1 | -26.9 |
| O=C(c1ccc2c(c1)N(Cc1ccccc1)CCS2)N1CCC2(CC1)OCCO2 | -56.1 |
| COC(=O)COc1ccc(C(c2c(C)[nH][nH]c2=O)c2c(C)[nH][nH]c2=O)cc1 | 15.1 |

| Structure (SMILES) | hERG current change (%, negative = inhibition) at 10uM [%] |
| --- | --- |
| Cc1cc(CN(C)Cc2ccc(OCC(O)CN(C)Cc3ccccc3)cc2)on1 (stereo not drawn) | -4.84 |
| CN1CCN(c2ccc(NC(=O)c3ccc(Cl)cc3)cn2)CC1 | -53.1 |
| CCOc1ccc(/C=N/NC(=O)c2ccc(Cn3cc([N+](=O)[O-])cn3)o2)cc1 | -31.4 |
| N=c1c(S(=O)(=O)c2ccc(Cl)cc2)cc2c(=O)n3ccccc3nc2n1CCN1CCOCC1 | -46.4 |
| CC(=O)c1ccc(N2CCN(C(=O)C3CCCN(S(=O)(=O)c4c(C)[nH]c(=O)[nH]c4=O)C3)CC2)cc1 (stereo not drawn) | 23.4 |
| COc1ccc(C(=O)Nc2ccnn2C2CCN(CC3CC=CCC3)CC2)cc1 (stereo not drawn) | -37.4 |
| O=C(CCNC(=O)c1ccccc1Cl)Nc1cc(S(=O)(=O)N2CCOCC2)ccc1N1CCCC1 | -8.58 |
| COC(=O)C1=C(C(=O)OC)[C@@H]2N(C)c3ccc(OC)cc3[C@@]23C[C@@H](C(=O)OC)N(C(=O)c2ccc(Br)cc2)C3=N1 | -17.7 |
| CC(C)C(NC(=O)/C=C/c1ccc(F)cc1)C(C)C | 16.1 |
| COc1ccc(CN2CC=C(c3ccc(F)cc3)CC2)cc1Br | -11.7 |
| COc1c(O)c(=O)n2c3ccccc3c3ccnc1c32 | 7.51 |
| CCC(C)NC(=O)CSC1=Nc2ccccc2C2=NC(CC(=O)NCc3ccc(F)cc3)C(=O)N12 (stereo not drawn) | -11.4 |
| Brc1cc2c(cc1Br)OCCOCCOCCO2 | -11.5 |
| O=C(CNC(=O)c1ccco1)OCc1ccc(Br)cc1 | 2.8 |
| CCOc1ccc(NC(=O)CN2C(=O)NC(C)(c3ccc(OC(F)F)cc3)C2=O)cc1 (stereo not drawn) | -16.1 |
| CC(=O)Nc1ccc(C(=O)OCc2ccc(F)cc2)cc1 | -10.9 |
| CC(=O)N1CCN(CCN=Cc2c(O)n(-c3ccc(F)cc3)c(=S)[nH]c2=O)CC1 | 22.1 |
| COC(=O)c1cn(C(=O)c2ccccc2F)nc1N | -5.96 |
| CSCC[C@H](NC(=O)NCc1cccs1)C(=O)O | -10.4 |
| COc1ccc(N2C(=S)NC(C)(C)CC2(C)c2ccc(OC(C)=O)cc2OC(C)=O)cc1 (stereo not drawn) | 6.26 |
| O=C(c1cccc(S(=O)(=O)N2CCOCC2)c1)N(CCO)Cc1ccccc1 | -19.8 |
